# A selection: hits, their analogues and other compounds. The true share with any hit is near 2.4%.
# D2 PAM-1: positive allosteric modulators of human D2 dopamine receptor; P14416; DiscoveRx D2 beta-arrestin cells, luminescence, 90 min; 100% = 57 uM dopamine signal; potentiation, % (no concentration beside the values); 0.23% of 360,000 active; AID 624464; in the data active means potentiation above about 50%; inconclusive means mostly about 30% to 49%
# Target sequence (P14416 whole entry, looked up): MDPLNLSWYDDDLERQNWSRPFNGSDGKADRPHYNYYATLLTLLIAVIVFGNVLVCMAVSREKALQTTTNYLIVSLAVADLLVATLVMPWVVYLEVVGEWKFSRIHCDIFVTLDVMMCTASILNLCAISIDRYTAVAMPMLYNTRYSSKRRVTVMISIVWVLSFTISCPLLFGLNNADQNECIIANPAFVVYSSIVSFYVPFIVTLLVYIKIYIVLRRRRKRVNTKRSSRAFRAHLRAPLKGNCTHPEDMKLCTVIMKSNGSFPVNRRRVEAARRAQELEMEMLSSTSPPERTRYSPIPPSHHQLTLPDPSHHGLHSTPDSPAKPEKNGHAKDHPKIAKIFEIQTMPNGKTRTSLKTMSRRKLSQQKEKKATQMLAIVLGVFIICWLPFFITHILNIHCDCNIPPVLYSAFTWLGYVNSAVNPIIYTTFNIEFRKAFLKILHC
#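 PathHunter beta-arrestin assay in DiscoveRx D2 cells. Compounds were added with an EC20 of dopamine (50 nM final) for 90 min at 37 deg C. Luminescence was read 1 h after detection reagent, with 57 uM dopamine as the EC100 control.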
# D2 ag-1: activates the human D2 dopamine receptor. DiscoveRx PathHunter D2 beta-arrestin, luminescence, 90 min; 100% = 57 uM dopamine signal. activation, % (no concentration beside the values). 0.084% of 360,000 active. AID 624465. P14416; in the data active means activation above about 40%; inconclusive means between about 15% and that limit
#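 DiscoveRx PathHunter D2 beta-arrestin cells (2,100/well) attached overnight, then compound-stimulated 90 min at 37 C in HBSS/10 mM HEPES/0.1% Tween-20 buffer; beta-galactosidase complementation read by luminescence after 1 h at ambient temperature. Dopamine 57 uM final (EC100) as control.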
# D2 PAM-2: positive allosteric modulators of human D2 dopamine receptor; P14416; HEK293 T-REx D2, calcium flux, EC20 dopamine potentiation; potentiation, % at 10 µM; 0.34% of 340,000 active;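 active means potentiation over 3 SD above the plate norm, cut at about 30% in these data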; further: 0% is about no effect
#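 Primary screen. Calcium kinetics in induced HEK293 T-REx D2 cells: compound pre-addition 180 s, EC20 dopamine, 180 s more.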
# D2 ag-2: activates the human D2 dopamine receptor; P14416; HEK293 T-REx D2 cells, calcium flux agonist mode; activation, % at 2 µM; 0.53% of 340,000 active; AID 485358;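 active means activation over 3 SD above normal in the single-dose calcium agonist read, cut at about 30% in these data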; further: 0% is about no effect
#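 Calcium-flux readout, 1 cycle/sec over 180 s following compound pin transfer, in inducible HEK293 Trex D2 cells (force-coupled); dopamine controls included. Positive calcium responses during this window marked compounds as potential agonists.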
# D2 antagonist: antagonizes the human D2 dopamine receptor | inhibition, % at 10 µM | HEK293 TREx D2 cells, calcium flux, dopamine EC80 | P14416 | 2% of 340,000 active; in the data active means inhibition above about 30%; inactive means below that, where a call was filed; further: 0% is about no effect
#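 Tetracycline-induced HEK293 T-REx cells expressing D2 force-coupled to calcium signalling were dye-loaded, exposed to compound for 180 s, then challenged with an EC80 of dopamine; calcium flux was followed kinetically for a further 180 s.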
# Starred values were filed as active, the others as inactive; ? = inconclusive; . = not tested or not shown; ! = repeats disagree.
SMILES,D2 PAM-1,D2 ag-1,D2 PAM-2,D2 ag-2,D2 antagonist
O=C(Nc1c[nH]c(=O)[nH]c1=O)c1ccccc1Br,-3,-1,6,0,7
S=C(c1c[nH]c2ccc(Br)cc12)N1CCOCC1,-4,0,-2,3,38*
Cc1ccc(Cn2c(C)c3cnn(CC(=O)O)c(=O)c3c2C)cc1,.,.,7,-1,.
CC(=O)Nc1ccc(S(=O)(=O)NC2(C(F)(F)F)NC(=O)N(C3CCCC3)C2=O)cc1 (stereo not drawn),3,0,33*,-2,1
COC(=O)c1ccccc1NC(=O)c1nc(-c2ccc(C)cc2)n2c1CCCCC2,.,.,6,1,.
CCCCNC(=O)NCC(=O)Nc1ccc(F)c(F)c1,-4,0,-4,0,40*
Cc1ccc(NS(=O)(=O)c2ccc3[nH]c4c(c3c2)CCCCCC4)cc1,.,.,6,1,.
COC(=O)c1ccc(NC(=O)C2CC(=O)OC2c2ccccc2)cc1 (stereo not drawn),-6,-5,-15,0,35*
COc1ccc(N2C(=O)CS(=O)(=O)C23C(=O)N(Cc2c(F)cccc2Cl)c2ccccc23)cc1 (stereo not drawn),.,.,-4,-1,.
Cc1sc2nc(CSc3ccccc3)nc(NCCN(C)C)c2c1C,-38,-1,-23,0,-5
OC(c1cccs1)(c1cccs1)C1C[N+]2(CF)CCC1CC2 (stereo not drawn),-1,4,8,0,19
COC(=O)c1sccc1NC(=O)c1ccc(C)s1,-4,-2,33*,-1,33*
CCOc1ccc(N2C(=O)/C(=C/c3cc(OC)c(OC)c(OC)c3)N(CC(=O)OC)C2=S)cc1,-1,-4,47*,2,-7
CN(Cc1ccccc1)CC(O)COc1ccc(CNCCCOc2cccnc2)cc1 (stereo not drawn),-30,1,-15,0,26
CNC(=S)N1N=C(c2ccc(OC)cc2)CC1c1ccccc1Cl (stereo not drawn),1,-2,7,0,33*
O=C(NC1CC(=O)N(c2cccc(F)c2)C1)c1ccc(Br)o1 (stereo not drawn),.,.,-5,1,.
COC(=O)C1=C(C)N(c2ccc(Cl)c(Cl)c2)C(=O)C1,-23,-3,-4,1,32*
CC(=O)c1sc(NC(=O)c2cc(=O)c3ccccc3o2)nc1C,68*,3,3,0,4
CC(C)c1ccccc1-n1cc[nH]c1=S,-11,-3,5,2,-16
C/C(CC(=O)Nc1ccc2c(c1)OCCO2)=N\NC(=O)C(=O)Nc1ccccc1C,-4,-4,-6,-1,32*
COCc1c(C(=O)N2CCN(Cc3ccc(C#N)cc3)CC2)oc2ccccc12,-4,-3,4,0,5
CC(C(=O)N1CCN(Cc2ccccc2)CC1)n1ncn2cccc2c1=O (stereo not drawn),-3,-2,-16,10,49*
CC(Sc1nnc(-c2ccc(Cl)cc2)n1N)C(=O)NCC1CCCO1 (stereo not drawn),21,3,10,0,-10
COc1ccc(C2=NS(=O)(=O)N(C)C(C(=O)Nc3ccc(OC)c(OC)c3)=C2)cc1,-14,-3,-20,0,56*
O=c1c2ccccc2nc(SCc2ccc([N+](=O)[O-])cc2)n1-c1ccccc1,-5,3,-4,.,-3
SMILES,D2 PAM-1,D2 ag-1,D2 PAM-2,D2 ag-2,D2 antagonist
N#Cc1c(F)cccc1N1CCOCC1,-20,-6,35*,0,-30
O=C(CCCSc1nnc(Nc2ccccc2F)s1)N1CCOCC1,-36,1,-4,1,39*
CC(C)(C)c1ccc(C(=O)NC2CCN(Cc3ccccc3)CC2)cc1,-35,-3,-21,1,54*
CC1(Oc2ccc(-n3ccnc3)cc2)CCN(Cc2cccn2-c2nccs2)C1 (stereo not drawn),-5,-4,.,.,.
CC(Sc1nnnn1C1CC1)C(=O)N1CC(=O)Nc2ccccc21 (stereo not drawn),28,3,-1,0,47*
O=S(=O)(Nc1cccc2ccccc12)c1cccs1,1,91*,-2,0,-17
CCN(CC)CCOc1cccc(C(C)C)c1,-31,3,.,2,73*
CC(C)(O[C@@H]1O[C@H](CO)[C@@H](O)[C@H](O)[C@H]1O)[C@H]1Cc2cc3ccc(=O)oc3cc2O1,-5,-4,-7,1,-10
C=CCNc1nc(SC)nc2ccsc12,-18,-1,-4,0,32*
Cc1nc2sccn2c(=O)c1S(=O)(=O)N1CCN(c2ccc(F)cc2)CC1,-4,-6,-4,0,-11
COc1cccc(-c2nc(NC(C)C)c3ccccc3n2)c1O,12,0,10,12,32*
C=CCNC(=O)c1ccccc1Cl,-6,0,-2,0,40*
Cc1cc(C)cc(NC(=O)CSc2ccc(-c3ccccn3)nn2)c1,-19,3,2,-1,-2
CCC(C)Sc1c(C(C)C)cnc2c1c(=O)n(C)c(=O)n2C (stereo not drawn),.,.,10,-2,.
CC(=O)NC1CC2CCC(C1)N2Cc1ccc(C)cc1 (stereo not drawn),-41,2,-20,1,51*
COc1ccc(CC2(CO)CCN(C(C)COc3ccccc3)CC2)cc1 (stereo not drawn),25,49*,.,.,.
COc1cc(C(=O)N(Cc2cccnc2)Cc2cc3cc4c(cc3[nH]c2=O)OCCO4)cc(OC)c1OC,5,-3,7,0,37*
CSc1ccc(C(=S)N2CCN(CCO)CC2)cc1,-12,-3,10,-1,-21
COc1cc(/C=N/Nc2ccc3ccccc3c2)ccc1OC(=O)c1ccco1,51*,8,-5,-1,17
Cc1ccc(OCCCCN2CCC(C)CC2)c(Br)c1,-39,-8,-21,0,107*
COc1cc(NC(=O)CCn2c(=O)oc3ccccc32)cc(OC)c1OC,-4,4,34*!,1,-22
O=C(c1ccco1)N1CCN(Cc2cn[nH]c2-c2ccc(F)cc2F)CC1,4,4,-5,28,-20
CCCCn1c(=O)c(C(=O)OCC)c(O)c2ccccc21,12,0,8,1,38*
CC(C)(C)NCC(O)COc1ccccc1C(C)(C)C (stereo not drawn),-10,-2,-4,1,4
COc1cc(Cl)c(NS(=O)(=O)c2ccc3c(c2)CC(C)N3C(=O)C2CCC2)c(OC)c1 (stereo not drawn),.,.,2,-1,.
Cc1ccc(-c2cc(C(=O)Nc3cc(C(=O)O)ccc3C)c3ccccc3n2)cc1,5,-2,32*,0,-30

# Screening results as filed in PubChem BioAssay.
